What was measured:
Experiment in all cases: PBM binding z-score (relative to random genomic background probes); higher = stronger binding; sequences stand for … in GC…GCGATTGACAGCGTAGAATGAAGG
[1] = tested on: RARb homodimer (NR concentration 270 nM)
Method in brief: (§1)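 Probes were double-stranded and carried 34-nt variable regions with direct-repeat seeds, single-nucleotide variants, half-site ablations and random human genomic background sequences, printed on custom Agilent 4×180K protein-binding microarrays. Arrays were incubated 1 h with ligand-free nuclear receptor dimers in PBS pH 7.4, 2% milk, 0.02% Triton X-100, 1 mM DTT, 0.2 mg/mL BSA and 0.4 mg/ml salmon testes DNA. Antibodies against each partner (one per run) detected binding, and scanned fluorescence was regression-normalized. Binding z-scores use the random background probes as reference.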

[2] = tested on: RARg:RXRa (NR concentration 270 nM, RXRa partner concentration 90 nM)
Method in brief: as §1

[3] = tested on: RARg homodimer (NR concentration 270 nM)
Method in brief: as §1

[4] = tested on: RXRa DBDmut IVT, anti-RXR (DBD mutation: RXRa K156A/R161A, NR concentration 90 nM)
Method in brief: as §1

[5] = tested on: RXRa homodimer (NR concentration 180 nM)
Method in brief: as §1

[6] = tested on: THRa:RXRa (NR concentration 90 nM, RXRa partner concentration 90 nM)
Method in brief: as §1

[7] = tested on: THRa homodimer (NR concentration 90 nM)
Method in brief: as §1

[8] = tested on: VDR:RXRa (NR concentration 270 nM, RXRa partner concentration 90 nM)
Method in brief: as §1

[9] = tested on: VDR homodimer (NR concentration 270 nM)
Method in brief: as §1

Sequence: TCTTGTAGATCAATAGGAGGTTAAGAAAGATCGA
- PBM binding z-score [1]: 0.457
- PBM binding z-score [2]: 0.595
- PBM binding z-score [3]: 0.446
- PBM binding z-score [4]: 1.01
- PBM binding z-score [5]: 0.992
- PBM binding z-score [6]: 0.723
- PBM binding z-score [7]: -0.311
- PBM binding z-score [8]: 0.721
- PBM binding z-score [9]: -0.266

Sequence: TCAGACAGGTCAAGGTAACTCAGGTACGCAGTCG
- PBM binding z-score [1]: 3.61
- PBM binding z-score [2]: 4.57
- PBM binding z-score [3]: 4.8
- PBM binding z-score [4]: 2.07
- PBM binding z-score [5]: 4.44
- PBM binding z-score [6]: 3.33
- PBM binding z-score [7]: 1.49
- PBM binding z-score [8]: 3.09
- PBM binding z-score [9]: 0.989

Sequence: TCTGCTAGGTCAACGATGGTCATCTAATCTGCTA
- PBM binding z-score [1]: 3.5
- PBM binding z-score [2]: 4.05
- PBM binding z-score [3]: 4.69
- PBM binding z-score [4]: 1.07
- PBM binding z-score [5]: 2.9
- PBM binding z-score [6]: 3.45
- PBM binding z-score [7]: 0.805
- PBM binding z-score [8]: 2.16
- PBM binding z-score [9]: -0.118

Sequence: GATACAGGGTCAGCTAGAGGCCAGAGTATGGAAA
- PBM binding z-score [1]: 3.39
- PBM binding z-score [2]: 6.67
- PBM binding z-score [3]: 4.67
- PBM binding z-score [4]: 1.4
- PBM binding z-score [5]: 4.36
- PBM binding z-score [6]: 3.08
- PBM binding z-score [7]: 0.503
- PBM binding z-score [8]: 3.33
- PBM binding z-score [9]: 0.622

Sequence: CCTTACGGGTCAAGGTTATGGCACGGGTGGTACG
- PBM binding z-score [1]: 3.66
- PBM binding z-score [2]: 5.06
- PBM binding z-score [3]: 4.67
- PBM binding z-score [4]: 1.1
- PBM binding z-score [5]: 5.31
- PBM binding z-score [6]: 3
- PBM binding z-score [7]: 0.804
- PBM binding z-score [8]: 3.53
- PBM binding z-score [9]: 1.45

Sequence: ACACACAGGTGAGTGAAGGTAACTCAGCTGGACG
- PBM binding z-score [1]: -0.00486
- PBM binding z-score [2]: 0.394
- PBM binding z-score [3]: 0.59
- PBM binding z-score [4]: -0.0875
- PBM binding z-score [5]: 0.549
- PBM binding z-score [6]: 1.57
- PBM binding z-score [7]: -0.409
- PBM binding z-score [8]: -0.0221
- PBM binding z-score [9]: -0.0907

Sequence: TCGCCTAGGTCAGATCGGGCCAGTATACGCTATA
- PBM binding z-score [1]: 2.21
- PBM binding z-score [2]: 2.39
- PBM binding z-score [3]: 3.24
- PBM binding z-score [4]: 0.643
- PBM binding z-score [5]: 1.38
- PBM binding z-score [6]: 3.98
- PBM binding z-score [7]: 0.0988
- PBM binding z-score [8]: 0.717
- PBM binding z-score [9]: -0.139

Sequence: CCGACTGGGGCATAAGGTTACAATAAGCCAGCCC
- PBM binding z-score [1]: 1.61
- PBM binding z-score [2]: 1.66
- PBM binding z-score [3]: 1.08
- PBM binding z-score [4]: -0.313
- PBM binding z-score [5]: 1.18
- PBM binding z-score [6]: 1.95
- PBM binding z-score [7]: 0.977
- PBM binding z-score [8]: 0.392
- PBM binding z-score [9]: -0.296

Sequence: ATCTCTAGGTAAAGATAGTTCAGTGACTGCAAAT
- PBM binding z-score [1]: 1.33
- PBM binding z-score [2]: 0.534
- PBM binding z-score [3]: 0.542
- PBM binding z-score [4]: 0.648
- PBM binding z-score [5]: -0.00287
- PBM binding z-score [6]: 0.905
- PBM binding z-score [7]: 0.426
- PBM binding z-score [8]: 1.05
- PBM binding z-score [9]: 0.571

Sequence: ATATGTAGGTTAAGGGCCATTCAGGTTGGTTCGC
- PBM binding z-score [1]: 1.36
- PBM binding z-score [2]: 0.896
- PBM binding z-score [3]: 1.04
- PBM binding z-score [4]: 0.622
- PBM binding z-score [5]: 1.21
- PBM binding z-score [6]: 1.17
- PBM binding z-score [7]: 0.32
- PBM binding z-score [8]: 1.01
- PBM binding z-score [9]: 1.15

Sequence: TCTTGTAGATAAAAGGTTAAGAAAGCCGAAGCCT
- PBM binding z-score [1]: 1.42
- PBM binding z-score [2]: 1.43
- PBM binding z-score [3]: 0.971
- PBM binding z-score [4]: 1.2
- PBM binding z-score [5]: 2.28
- PBM binding z-score [6]: 1.14
- PBM binding z-score [7]: -0.62
- PBM binding z-score [8]: 1.2
- PBM binding z-score [9]: 0.00564

Sequence: TCGAGTAGGTTACCAATGGGGCATTCGGCTTTCT
- PBM binding z-score [1]: 0.464
- PBM binding z-score [2]: 1.01
- PBM binding z-score [3]: 0.0889
- PBM binding z-score [4]: 0.423
- PBM binding z-score [5]: 0.335
- PBM binding z-score [6]: -0.119
- PBM binding z-score [7]: -0.584
- PBM binding z-score [8]: 0.0858
- PBM binding z-score [9]: -0.411

Sequence: TCTGCTAGGTCAACGATGGTCACCTAATCTGCTA
- PBM binding z-score [1]: 3.63
- PBM binding z-score [2]: 4.17
- PBM binding z-score [3]: 4.77
- PBM binding z-score [4]: 1.06
- PBM binding z-score [5]: 2.69
- PBM binding z-score [6]: 3.58
- PBM binding z-score [7]: 1.37
- PBM binding z-score [8]: 2.19
- PBM binding z-score [9]: 0.156

Sequence: CCTTACGGGTCACTGGCAGGTTATAGCATTTGGA
- PBM binding z-score [1]: 3.16
- PBM binding z-score [2]: 5.81
- PBM binding z-score [3]: 4.75
- PBM binding z-score [4]: 1.66
- PBM binding z-score [5]: 4.96
- PBM binding z-score [6]: 3.14
- PBM binding z-score [7]: 0.323
- PBM binding z-score [8]: 3.81
- PBM binding z-score [9]: 1.16

Sequence: TGTCAAAGTTCAAAGGTAACGTATGTATCCACAC
- PBM binding z-score [1]: 3.78
- PBM binding z-score [2]: 6.21
- PBM binding z-score [3]: 5.94
- PBM binding z-score [4]: 4.28
- PBM binding z-score [5]: 6.97
- PBM binding z-score [6]: 3.08
- PBM binding z-score [7]: -0.0625
- PBM binding z-score [8]: 5.14
- PBM binding z-score [9]: 3.87

Sequence: TCAGACAGGTGATGGTAACTCAGGTACGCAGTCG
- PBM binding z-score [1]: 0.401
- PBM binding z-score [2]: 0.447
- PBM binding z-score [3]: 0.147
- PBM binding z-score [4]: 0.843
- PBM binding z-score [5]: 0.688
- PBM binding z-score [6]: 0.659
- PBM binding z-score [7]: 0.545
- PBM binding z-score [8]: 0.615
- PBM binding z-score [9]: 0.532

Sequence: CGTCCTAGGTCAGAGAGGTCAGTGAATGCCGAGT
- PBM binding z-score [1]: 4.71
- PBM binding z-score [2]: 5.31
- PBM binding z-score [3]: 5.94
- PBM binding z-score [4]: 1.92
- PBM binding z-score [5]: 4.49
- PBM binding z-score [6]: 3.77
- PBM binding z-score [7]: 1.92
- PBM binding z-score [8]: 6.8
- PBM binding z-score [9]: 3.9

Sequence: ACTATTAGTTGCGACGAGGGCAACCGATAGGTTG
- PBM binding z-score [1]: 0.942
- PBM binding z-score [2]: 0.259
- PBM binding z-score [3]: 0.489
- PBM binding z-score [4]: 0.4
- PBM binding z-score [5]: 0.472
- PBM binding z-score [6]: 1.09
- PBM binding z-score [7]: 0.3
- PBM binding z-score [8]: 0.0281
- PBM binding z-score [9]: 0.643

Sequence: TCTATTAGTTGAAGGGCATCCGACGAGTCCGTTT
- PBM binding z-score [1]: 0.904
- PBM binding z-score [2]: 0.374
- PBM binding z-score [3]: 0.361
- PBM binding z-score [4]: 1.86
- PBM binding z-score [5]: 0.598
- PBM binding z-score [6]: 0.0886
- PBM binding z-score [7]: 0.288
- PBM binding z-score [8]: 1.08
- PBM binding z-score [9]: 1.51

Sequence: ATATGTAGGTTACATCCGGGTCCTTCAGGCTATG
- PBM binding z-score [1]: 0.958
- PBM binding z-score [2]: 0.862
- PBM binding z-score [3]: 0.764
- PBM binding z-score [4]: 0.474
- PBM binding z-score [5]: 1.07
- PBM binding z-score [6]: 1.51
- PBM binding z-score [7]: 0.753
- PBM binding z-score [8]: 0.695
- PBM binding z-score [9]: 0.68

Sequence: CGTCGAAGGTCAGAGAGGTCAGTGAATGCCGAGT
- PBM binding z-score [1]: 5.14
- PBM binding z-score [2]: 6.51
- PBM binding z-score [3]: 7.29
- PBM binding z-score [4]: 2.6
- PBM binding z-score [5]: 5.68
- PBM binding z-score [6]: 3.85
- PBM binding z-score [7]: 1.32
- PBM binding z-score [8]: 7.5
- PBM binding z-score [9]: 5.14

Sequence: ACTATTAGTTGACTTAAGGCAACCGATACGACGC
- PBM binding z-score [1]: 0.11
- PBM binding z-score [2]: 0.623
- PBM binding z-score [3]: 0.592
- PBM binding z-score [4]: 0.8
- PBM binding z-score [5]: 0.347
- PBM binding z-score [6]: 2.4
- PBM binding z-score [7]: 0.592
- PBM binding z-score [8]: 0.358
- PBM binding z-score [9]: 0.124

Sequence: CCTACTTGGCCAAAGGTCATTGATTCCAATGCTC
- PBM binding z-score [1]: 4.5
- PBM binding z-score [2]: 5.37
- PBM binding z-score [3]: 4.64
- PBM binding z-score [4]: 2.06
- PBM binding z-score [5]: 6.05
- PBM binding z-score [6]: 3.3
- PBM binding z-score [7]: 1.25
- PBM binding z-score [8]: 4.62
- PBM binding z-score [9]: 2.51

Sequence: TCAGACAGGTGAAGGTTACTCAGGTACGCAGTCG
- PBM binding z-score [1]: 1.84
- PBM binding z-score [2]: 1.16
- PBM binding z-score [3]: 1.17
- PBM binding z-score [4]: 1.54
- PBM binding z-score [5]: 1.72
- PBM binding z-score [6]: 2.58
- PBM binding z-score [7]: 0.799
- PBM binding z-score [8]: 1.69
- PBM binding z-score [9]: 0.58

Sequence: CAAACTCGGTCAAGAGGTCAAAGTCCGCTTCCCG
- PBM binding z-score [1]: 5.17
- PBM binding z-score [2]: 7.26
- PBM binding z-score [3]: 6.13
- PBM binding z-score [4]: 2.01
- PBM binding z-score [5]: 6.42
- PBM binding z-score [6]: 3.9
- PBM binding z-score [7]: 1.61
- PBM binding z-score [8]: 5.41
- PBM binding z-score [9]: 3.72

Sequence: TAGCCTAAGTCATTGGGCCAGTATAGTACGCATC
- PBM binding z-score [1]: -0.447
- PBM binding z-score [2]: 0.191
- PBM binding z-score [3]: 0.0194
- PBM binding z-score [4]: -0.879
- PBM binding z-score [5]: 0.156
- PBM binding z-score [6]: -0.214
- PBM binding z-score [7]: -0.958
- PBM binding z-score [8]: -0.202
- PBM binding z-score [9]: -0.312

Reference: the supplement of paper PMC6555819
